# Records with an inconclusive call do not appear. Activity calls are given as the source filed them. Calls follow the shape of the dose curve; as a rule, active = well fitted inhibition curve with a large enough effect; inconclusive = small, poorly fitted or top-dose-only effect; inactive = flat fitted curve, though single readings scatter.
# Tested on: CRL-7250
# Assay: qHTS assay to identify novel small-molecules to repurpose for Merkel cell carcinoma treatment (AID 1296009); also: nearly all actives have a fitted effect of over 60% in size
# Details: MCC and control cell lines, CellTiter-Glo viability, 72 h; at 44.8 µM (top of the series) unless noted
# Method in brief: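 Cell viability measured by CellTiter-Glo following 72 hr compound treatment at 37 degree celsius, with NPC and MIPE libraries tested in 8- and 11-point concentration series.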
row,SMILES,outcome
1,C/C(=C(\CCO)SS/C(CCO)=C(\C)N(C=O)Cc1cnc(C)nc1N)N(C=O)Cc1cnc(C)nc1N,inactive
2,CC(C)(Sc1cc(C(C)(C)C)c(O)c(C(C)(C)C)c1)Sc1cc(C(C)(C)C)c(O)c(C(C)(C)C)c1,inactive
3,Cc1ncc([N+](=O)[O-])n1CC(C)O (configuration not stated),inactive
4,CC(C)Cn1cnc2c(N)nc3ccccc3c21,inactive [at 17.4 µM]
5,CC(C)=CCC/C(C)=C/CO,inactive
6,O=c1[nH]c(=O)n([C@H]2C[C@H](O)[C@@H](CO)O2)cc1I,inactive
7,C[C@]12C=CC(=O)C=C1CC[C@@H]1[C@@H]2C(=O)C[C@@]2(C)[C@H]1CC[C@]2(O)C(=O)CO,inactive [at 17.4 µM]
8,COc1cc(OC)c(C(=O)CCCN2CCCC2)c(OC)c1,inactive
9,NC(=O)NS(=O)(=O)c1ccc(Cl)cc1,inactive
10,CC(C)(C)C(=O)Oc1ccc(S(=O)(=O)Nc2ccccc2C(=O)NCC(=O)O)cc1,inactive
11,COCCCOc1ccnc(CS(=O)c2nc3ccccc3[nH]2)c1C (configuration not stated),inactive
12,Cc1cnc(NS(=O)(=O)c2ccc(N)cc2)nc1,inactive
13,O=C(O)c1c(O)c(-c2ccccc2)nc2ccccc12,inactive
14,CO[C@@]1(NC(=O)Cc2cccs2)C(=O)N2C(C(=O)O)=C(COC(N)=O)CS[C@@H]21,inactive
15,CCS(=O)(=O)CCn1c([N+](=O)[O-])cnc1C,inactive
16,C=CCc1ccc(O)c(OC)c1,inactive
17,COc1cc(C(=O)NS(=O)(=O)c2ccccc2C)ccc1Cc1cn(C)c2ccc(NC(=O)OC3CCCC3)cc12,inactive

# Reference: PubChem BioAssay (NCATS)
